A selection: hits, their analogues and other compounds. The true share with any hit is near 4.1%.
DAX1 inh-1: DAX1 (NR0B1) inhibitors on StAR promoter, primary screen, cell-based, luminescence, SF-1 (NR5A1), full-length DAX-1; HEK293T StAR-luciferase reporter, SF-1/DAX-1 repression relief; inhibition, % at 6.8 µM; hit rate 1.1% among 370,000;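 active means inhibition above the mean over all tested compounds plus 3 SD, cut at about 3.6% in these data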;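 further: 0% = DAX-1 cells with DMSO and 100% = cells lacking DAX-1 with DMSO; higher inhibition means more luminescence from relief of DAX-1 repression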
DAX1 inh-2: DAX1 (NR0B1) inhibitors, primary screen, cell-based, HEK293, Gal4-DAX1, luciferase luminescence; inhibition, % at 6.75 µM; HEK293 Gal4-DAX1 luciferase reporter; Nuclear receptor subfamily 0 group B member 1 (Homo sapiens), P51843; hit rate 0.99% among 340,000;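 active means inhibition above the mean over all tested compounds plus 3 SD, cut at about 4.2% in these data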;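 further: 0% = DAX1-transfected cells with DMSO and 100% = empty-vector control cells with DMSO; inhibition shows as a rise in luminescence from relieved DAX1 repression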
ssDAF12 agonist: S. stercoralis DAF-12 nuclear receptor activators, primary screen, cell-based, luminescence, HEK293, GRIP1 co-expression, lit1-tk-luc. Nuclear hormone receptor DAF-12 (Strongyloides stercoralis). hit rate 1% among 370,000. HEK293 ssDAF-12/GRIP1 lit1-tk-luc reporter; % of 3 µM dafachronic acid response. AID 652126, 2013. activation, % at 6.8 µM;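 active means activation above the mean over all tested compounds plus 3 SD, cut at about 0.9% in these data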;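 further: 0% = DMSO-only wells and 100% = 3 µM delta7-dafachronic acid wells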
hgDAF-12 ag: H. glycines DAF-12 receptor agonists, primary screen, cell-based, luminescence, HEK293, GAL4 fusion, UAS-luciferase | HEK293 GAL4-hgDAF12 UAS-luciferase reporter, agonist luminescence; normalized to butyrate control | activation, % at 6.8 µM | hit rate 1.8% among 370,000 | AID 687014, 2013;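 active means activation above a cutoff set at the mean of all screened compounds plus 3 SD, cut at about 10% in these data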;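 further: 0% = DMSO wells and 100% = sodium butyrate wells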
hcDAF-12 act: H. contortus DAF-12 nuclear receptor activators, primary screen, cell-based, luminescence, HEK293, lit1-tk-luc reporter; HEK293 hcDAF-12 lit1-tk-luc reporter; 0% DMSO, 100% Δ7-dafachronic acid; activation, % at 6.8 µM; hit rate 1.4% among 370,000; AID 652067, 2013;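 active means activation above the mean of all tested compounds plus 3 SD, cut at about 5.5% in these data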;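 further: 100% = response to 3 µM Δ7-dafachronic acid high control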
hgDAF12 ag: H. glycines DAF-12 receptor agonists, confirmation, cell-based, luminescence, HEK293, GAL4-LBD fusion; shares compounds with hgDAF-12 ag; HEK293 GAL4-hgDAF12 luciferase reporter, agonist mode; percent of butyrate response; activation, % at 6.8 µM; hit rate 80% among 3,300;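 active means mean activation over triplicate wells above the hit cutoff derived from the earlier primary screen, cut at about 11% in these data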;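 further: 0% = DMSO low control and 100% = 2 mM sodium butyrate high control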
LXR ag 2: LXR agonists, Gal4 luciferase reporter, confirmation, counter-screen for hgDAF-12 agonist project, cell-based, luminescence, HEK293, H. glycines campaign; 3,300 tested, under 10 active; 24 h; shares compounds with hgDAF-12 ag; activation, % at 6.8 µM;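 active means mean activation of the triplicate above a set limit carried over from the primary screen, none filed active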
Target sequence (P55055 whole entry, looked up, the tested form may be a part): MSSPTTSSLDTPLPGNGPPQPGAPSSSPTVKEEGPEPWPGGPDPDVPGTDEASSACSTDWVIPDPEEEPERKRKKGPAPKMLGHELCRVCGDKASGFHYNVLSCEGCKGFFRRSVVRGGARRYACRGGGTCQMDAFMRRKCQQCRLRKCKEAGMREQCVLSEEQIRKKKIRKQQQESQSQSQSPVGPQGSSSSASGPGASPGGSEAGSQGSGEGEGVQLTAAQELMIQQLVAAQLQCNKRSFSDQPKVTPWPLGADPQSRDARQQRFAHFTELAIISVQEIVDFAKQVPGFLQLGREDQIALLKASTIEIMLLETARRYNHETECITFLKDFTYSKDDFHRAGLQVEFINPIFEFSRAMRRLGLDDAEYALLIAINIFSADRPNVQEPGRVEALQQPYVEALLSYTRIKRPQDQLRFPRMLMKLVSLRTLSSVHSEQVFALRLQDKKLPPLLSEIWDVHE
Starred values were filed as active, the others as inactive.

O=C(c1cnsn1)N1CCC(CO)(Cc2cccc(F)c2)CC1 was read as DAX1 inh-1 2, DAX1 inh-2 2, ssDAF12 agonist 0, hgDAF-12 ag 15*, hcDAF-12 act 3, hgDAF12 ag 10 and LXR ag 2 0.
For O=C(/C=C/c1c[nH]c2ccccc12)c1ccccc1 the results were DAX1 inh-1 1, DAX1 inh-2 2, ssDAF12 agonist 1, hgDAF-12 ag 16*, hcDAF-12 act 5, hgDAF12 ag 20* and LXR ag 2 1.
Screening CCn1ncc(/C=C/C(=O)c2ccccc2)c1C returned DAX1 inh-1 1, DAX1 inh-2 3, ssDAF12 agonist 0, hgDAF-12 ag 17*, hcDAF-12 act 4, hgDAF12 ag 13* and LXR ag 2 1.
C[C@@H]1CN([C@@H](C)CO)C(=O)c2cc(NS(=O)(=O)c3cccs3)ccc2O[C@H]1CN(C)Cc1ccc(C(F)(F)F)cc1 was read as DAX1 inh-1 0, DAX1 inh-2 0, ssDAF12 agonist -1, hgDAF-12 ag 1 and hcDAF-12 act -2.
Screening Cc1c(/C=C/C(=O)c2ccc(O)cc2)cnn1C returned DAX1 inh-1 2, DAX1 inh-2 4, ssDAF12 agonist 0, hgDAF-12 ag 17*, hcDAF-12 act 4, hgDAF12 ag 9 and LXR ag 2 0.
`N#Cc1c(NC(=O)c2cnccn2)sc2c1CCCC2` gave DAX1 inh-1 -1, DAX1 inh-2 2, ssDAF12 agonist -1, hgDAF-12 ag 14*, hcDAF-12 act 4, hgDAF12 ag 13* and LXR ag 2 0.
For O=C(CSc1nc2ccccc2n1CCc1ccccc1)c1ccc(O)c(O)c1 the results were DAX1 inh-1 0, DAX1 inh-2 -1, ssDAF12 agonist -1, hgDAF-12 ag 0 and hcDAF-12 act 0.
For COc1cccc(C2c3c(ncn(-c4ccccc4)c3=N)Oc3ccc4ccccc4c32)c1 (configuration not stated) the results were ssDAF12 agonist -1, hgDAF-12 ag 4 and hcDAF-12 act 0.
For Cc1ccc(NC(=O)Nc2cccc(F)c2)nc1 the results were DAX1 inh-1 1, DAX1 inh-2 4.8*, ssDAF12 agonist 0, hgDAF-12 ag 13*, hcDAF-12 act 2, hgDAF12 ag 14* and LXR ag 2 1.
For COc1ccc(C2Nc3ccccc3C(=O)N2Cc2cccnc2)cc1COc1c(C)cccc1C (configuration not stated) the results were ssDAF12 agonist -1, hgDAF-12 ag -2 and hcDAF-12 act -2.
For Cc1cc(NC(=O)c2cccc(Oc3ccccc3)c2)n[nH]1 the results were DAX1 inh-1 3.7*, DAX1 inh-2 3, ssDAF12 agonist 0, hgDAF-12 ag 19*, hcDAF-12 act 4, hgDAF12 ag 13* and LXR ag 2 0.
For O=C(NC1CCCC1)c1cc(-c2ccccc2O)on1 the results were DAX1 inh-1 2, DAX1 inh-2 3, ssDAF12 agonist -1, hgDAF-12 ag 10 and hcDAF-12 act 2.
For CCOC(=O)N1CCN(C(=O)/C(=C/c2ccc(Cl)cc2)NC(=O)c2ccccc2)CC1 the results were DAX1 inh-1 2, DAX1 inh-2 1, ssDAF12 agonist -2, hgDAF-12 ag -1 and hcDAF-12 act -1.
C=CCn1cnc2c(oc3ccccc32)c1=O was read as DAX1 inh-1 0, DAX1 inh-2 1, ssDAF12 agonist 0, hgDAF-12 ag 2 and hcDAF-12 act 2.

Compound activity: PubChem, The Scripps Research Institute Molecular Screening Center
